Source: PubChem BioAssay (NCI)
Values joined by “and” are separate entries in the source; they are usually repeats but may differ in a detail not shown here. Equal values may be shown once. About 83,000 compounds went through this panel and 20% of them were active in at least one assay; those are over-represented in the sample as a whole.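 Treatment: one concentration, 48 hours, 96-well format. Scoring: percent growth, with anything below 10 considered active.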 Active and inactive are the calls of the source.

Key:
Test in all cases: NCI-60 one-dose screen, 48 h (100 = growth as untreated, 0 = no growth, -100 = all killed)
Conditions in all cases: 10 µM unless noted
HCT-15 colon = tested on: HCT-15 colon
HT29 colon = tested on: HT29 colon
SNB-75 CNS = tested on: SNB-75 CNS
SNB-19 CNS = tested on: SNB-19 CNS
U251 CNS = tested on: U251 CNS
PC-3 prostate = tested on: PC-3 prostate
SK-MEL-5 melanoma = tested on: SK-MEL-5 melanoma
UACC-62 melanoma = tested on: UACC-62 melanoma
LOX IMVI melanoma = tested on: LOX IMVI melanoma
SK-MEL-28 melanoma = tested on: SK-MEL-28 melanoma

Measured: growth

Nc1ccccc1SC(CC(=O)c1ccccc1)c1ccc([N+](=O)[O-])cc1 (stereo not given)
inactive: HCT-15 colon 87.7% and 59% | HT29 colon 19.7% and 39.1% | SNB-75 CNS 84.6% and 80.8% | SNB-19 CNS 93.2% and 101% | U251 CNS 62.6% and 57.4% | PC-3 prostate 70.9% and 59.6% | SK-MEL-5 melanoma 105% | UACC-62 melanoma 90.9% and 84.5% | LOX IMVI melanoma 41.7% and 45.5% | SK-MEL-28 melanoma 94.4% and 99.6%

Cc1ccc(Cl)cc1N1CCN(C(=O)[C@@H]2C[C@@H]2c2ccc(F)cc2)CC1
inactive: HCT-15 colon 85.4% | HT29 colon 72.7% | SNB-75 CNS 96.2% | SNB-19 CNS 92% | U251 CNS 90% | PC-3 prostate 69.1% | SK-MEL-5 melanoma 80.7% | UACC-62 melanoma 69.7% | LOX IMVI melanoma 97.6% | SK-MEL-28 melanoma 103%

CS(=O)(=O)Nc1cc(-c2ccc3ncnc(Nc4ccc(F)c(Cl)c4)c3c2)cnc1Cl
inactive: SNB-19 CNS 20.1% | SK-MEL-28 melanoma 14.8%
active: HCT-15 colon 8.37% | HT29 colon 9.63% | SNB-75 CNS -15.9% | U251 CNS 3.05% | PC-3 prostate -7.94% | SK-MEL-5 melanoma -93.5% | UACC-62 melanoma -8.21% | LOX IMVI melanoma -23.8%

Brc1ccc(/C=C(/C2=NCCN2)n2ccc3ccccc32)cc1
inactive: HCT-15 colon 73.7% | HT29 colon 65.1% | SNB-75 CNS 33% | SNB-19 CNS 85.1% | U251 CNS 65.6% | PC-3 prostate 45% | SK-MEL-5 melanoma 73.4% | UACC-62 melanoma 75.8% | LOX IMVI melanoma 50.5% | SK-MEL-28 melanoma 100%

Cc1nc(-n2[nH]c(=O)ccc2=O)sc1N=Nc1ccccc1
inactive: HCT-15 colon 101% | HT29 colon 110% | SNB-75 CNS 95.7% | SNB-19 CNS 99.3% | U251 CNS 100% | PC-3 prostate 95.8% | SK-MEL-5 melanoma 97.4% | UACC-62 melanoma 93.3% | LOX IMVI melanoma 102% | SK-MEL-28 melanoma 103%

COc1c(F)cc(-n2c(C(=O)N3CC(F)C3)cc3cccnc32)cc1F
inactive: HCT-15 colon 98.6% | HT29 colon 104% | SNB-75 CNS 82.2% | SNB-19 CNS 94.2% | U251 CNS 97.7% | PC-3 prostate 95.3% | SK-MEL-5 melanoma 99% | UACC-62 melanoma 101% | LOX IMVI melanoma 84.2% | SK-MEL-28 melanoma 122%

Cc1cccc(-c2nnc(SCC(=O)Nc3ncc(Cc4ccccc4)s3)n2N2C(=O)CSC2=S)c1
inactive: HCT-15 colon 78.5% | HT29 colon 81.2% | SNB-19 CNS 54.1% | U251 CNS 34.6% | PC-3 prostate 57.3% | SK-MEL-5 melanoma 75.9% | UACC-62 melanoma 20.1% | LOX IMVI melanoma 23.5% | SK-MEL-28 melanoma 51.3%
active: SNB-75 CNS -7.46%

COC(=O)[C@H]1Cc2c([nH]c3ccccc23)[C@@H](c2cccs2)N1
inactive: HCT-15 colon 102% | HT29 colon 97.1% | SNB-75 CNS 83.8% | SNB-19 CNS 98.2% | U251 CNS 97.7% | PC-3 prostate 100% | SK-MEL-5 melanoma 100% | UACC-62 melanoma 89.5% | LOX IMVI melanoma 104% | SK-MEL-28 melanoma 107%

CC12CCC(C(=O)CC1=O)C2(C)C (stereo not given)
inactive: HCT-15 colon 103% and 106% | HT29 colon 108% and 109% | SNB-75 CNS 87.5% and 95.1% | SNB-19 CNS 107% and 105% | U251 CNS 99.6% and 100% | PC-3 prostate 97.2% and 104% | SK-MEL-5 melanoma 99.8% and 104% | UACC-62 melanoma 102% and 106% | LOX IMVI melanoma 97.3% and 95.3% | SK-MEL-28 melanoma 106%

CN(C)CCCn1c2c(c3ccc(N4CCNCC4)cc3c1=O)C(=O)c1ccccc1-2
inactive: SNB-75 CNS 22.3% | SK-MEL-5 melanoma 28.7% | UACC-62 melanoma 51.8% | SK-MEL-28 melanoma 59.7%
active: HCT-15 colon -36.5% | HT29 colon -52.4% | SNB-19 CNS -13.9% | U251 CNS -54.1% | PC-3 prostate -34.7% | LOX IMVI melanoma -90%

C=C1CC[C@@H]2[C@](C)(COC(C)=O)[C@H](OC(C)=O)CC[C@@]2(C)[C@@H]1CC(Nc1ccc(S(=O)(=O)Nc2nccs2)cc1)C1=CCOC1=O (stereo not given in full)
active: HCT-15 colon -39.2% | HT29 colon -42.7% | U251 CNS 4.21% | LOX IMVI melanoma -88.3% | SK-MEL-28 melanoma -16.3%
inactive: SNB-75 CNS 28.3% | SNB-19 CNS 49.1% | PC-3 prostate 21.8% | SK-MEL-5 melanoma 31.4% | UACC-62 melanoma 21.2%

COc1ccc2c(c1)CC[C@@H]1[C@@H]2CC[C@]2(C)C3C(=CCC4C(=O)N(c5ccccc5)C(=O)C43)C[C@@H]12 (stereo not given in full)
inactive: HCT-15 colon 88.5% | HT29 colon 71.3% | SNB-75 CNS 79.8% | SNB-19 CNS 108% | U251 CNS 87.5% | PC-3 prostate 51.1% | SK-MEL-5 melanoma 89.9% | UACC-62 melanoma 64.5% | LOX IMVI melanoma 83.6% | SK-MEL-28 melanoma 105%

CCCN1C(=O)/C(=c2\sc3n(c2=O)NC2C(N=3)N(CC)C(=O)N2CC)c2ccccc21 (stereo not given)
inactive: HCT-15 colon 24.6% | HT29 colon 13.5% | SNB-75 CNS 12.9% | SNB-19 CNS 40.2% | U251 CNS 29.9% | PC-3 prostate 42.5% | SK-MEL-5 melanoma 41.8% | UACC-62 melanoma 31.8% | LOX IMVI melanoma 38.8% | SK-MEL-28 melanoma 54.5%

O=C1C(=C(O)c2ccccc2)C(=O)c2ccccc21
inactive: HCT-15 colon 102% | HT29 colon 109% | SNB-75 CNS 76.5% | SNB-19 CNS 98.1% | U251 CNS 109% | PC-3 prostate 94.5% | SK-MEL-5 melanoma 107% | UACC-62 melanoma 96% | LOX IMVI melanoma 99% | SK-MEL-28 melanoma 105%

Nc1nc(Nc2ccc(F)cc2)nn1C(=O)c1cc(Cl)ccc1Cl
inactive: HCT-15 colon 69.1% | HT29 colon 70.8% | SNB-75 CNS 76.7% | SNB-19 CNS 65.8% | U251 CNS 76.1% | PC-3 prostate 75.6% | SK-MEL-5 melanoma 87% | UACC-62 melanoma 60.8% | LOX IMVI melanoma 48.4% | SK-MEL-28 melanoma 86%

O=C(Nc1cc(C(F)(F)F)cc(C(F)(F)F)c1)c1cc(Cl)ccc1O
5.13% (active) and 12.9% (inactive): SNB-19 CNS
active: HCT-15 colon -39.7% and -24.9% | HT29 colon 0.709% and 1.2% | SNB-75 CNS -64.9% and -39.3% | U251 CNS -5.01% and -11.5% | PC-3 prostate 5.05% and -0.956% | SK-MEL-5 melanoma -70.3% | UACC-62 melanoma -56% and -42.8% | LOX IMVI melanoma -62.1% and -58.6% | SK-MEL-28 melanoma -33.4% and -22.4%

Clc1ccc(Nc2nc(Nc3ccc(Cl)cc3)nc(Nc3ccc(-c4cc(-c5cccc(Cl)c5)on4)cc3)n2)cc1
inactive: HCT-15 colon 89.8% | HT29 colon 105% | SNB-75 CNS 99.4% | SNB-19 CNS 101% | U251 CNS 79% | PC-3 prostate 86.7% | SK-MEL-5 melanoma 88% | UACC-62 melanoma 105% | LOX IMVI melanoma 79.4% | SK-MEL-28 melanoma 108%

O=[N+]([O-])c1ccc(S(=O)Cc2ccccc2)c([N+](=O)[O-])c1 (stereo not given)
inactive: SNB-75 CNS 105% and 50% | SNB-19 CNS 92.8% and 97.7% | U251 CNS 93.6% and 91% | PC-3 prostate 93.9% and 82.8% | SK-MEL-5 melanoma 88% and 75.9% | UACC-62 melanoma 54.6% and 82.2% | SK-MEL-28 melanoma 89.4% and 23%
active: HCT-15 colon 6.6% and -44.4% | HT29 colon -67.6% and -20.6% | LOX IMVI melanoma -75.4% and -31.4%

COc1cccc(C2C(C#N)=C(N)Oc3cc(OCCCCCC[P+](c4ccccc4)(c4ccccc4)c4ccccc4)ccc32)c1 (stereo not given)
inactive: HCT-15 colon 62%
active: HT29 colon -17.6% | SNB-75 CNS -71.3% | SNB-19 CNS -65.8% | U251 CNS -79.4% | PC-3 prostate -13.1% | SK-MEL-5 melanoma -97.5% | UACC-62 melanoma -66.8% | LOX IMVI melanoma -93.8% | SK-MEL-28 melanoma -77.1%

CC1=C2[C@@H](CC1)[C@]1(C)O[C@@](C(C)C)(C[C@H]1OC(=O)CO)[C@H]2OC(=O)C1CC1c1ccccc1 (stereo not given in full)
inactive: HCT-15 colon 96.8% | HT29 colon 75% | SNB-75 CNS 102% | SNB-19 CNS 88.5% | U251 CNS 79.6% | PC-3 prostate 62.6% | SK-MEL-5 melanoma 95% | UACC-62 melanoma 53.3% | LOX IMVI melanoma 77% | SK-MEL-28 melanoma 114%

CN(Cc1ccccc1)c1nc(Cl)c(C2CC(c3ccc(F)cc3)=NN2C=O)s1 (stereo not given)
inactive: HCT-15 colon 90.4% | HT29 colon 95.4% | SNB-75 CNS 97.3% | SNB-19 CNS 98.1% | U251 CNS 97.7% | PC-3 prostate 83.6% | SK-MEL-5 melanoma 90.4% | UACC-62 melanoma 79.2% | LOX IMVI melanoma 92.8% | SK-MEL-28 melanoma 106%

O=C1N=c2ccccc2=C1c1sc(=S)n(C2CC(=O)N(c3ccc(Cl)cc3)C2=O)c1O (stereo not given)
inactive: HCT-15 colon 93.7% | HT29 colon 114% | SNB-75 CNS 86.1% | SNB-19 CNS 102% | U251 CNS 104% | PC-3 prostate 86.6% | SK-MEL-5 melanoma 102% | UACC-62 melanoma 95.9% | LOX IMVI melanoma 89.5% | SK-MEL-28 melanoma 109%

COc1cc(CNC(=O)CCCC/C=C/C(C)C)ccc1OCc1cn(-c2ccc([N+](=O)[O-])cc2)nn1
inactive: HCT-15 colon 96.2% | HT29 colon 98.1% | SNB-75 CNS 83.9% | SNB-19 CNS 97.4% | U251 CNS 86.4% | PC-3 prostate 78% | SK-MEL-5 melanoma 76.1% | UACC-62 melanoma 69.3% | LOX IMVI melanoma 89.5% | SK-MEL-28 melanoma 102%

CCN1C(=O)/C(=c2\sc3n(c2=O)C2C(NN=3)N(CC)C(=O)N2CC)c2ccccc21 (stereo not given)
inactive: HCT-15 colon 19.3% | HT29 colon 13% | SNB-19 CNS 42% | U251 CNS 32.3% | PC-3 prostate 26.3% | SK-MEL-5 melanoma 12.7% | UACC-62 melanoma 32.9% | LOX IMVI melanoma 33% | SK-MEL-28 melanoma 54.2%
active: SNB-75 CNS 5.72%
